The text below walks through data of PubChem BioAssay.

SMILES strings stand for the structures. For part of these data: Entries with a potency or affinity are not part of this list. Activity calls are given as the source filed them.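 The calls were made as follows, unless noted: active = primary screen active and over 50% activation in each of two duplicate runs; inactive = the rest.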

Test [1] relates to TRPC4 beta (transient receptor potential cation channel C4), mouse. Put plainly: TRPC4 cation channel opening, retest – cell-based, Fluo4 calcium, HEK293 TRPC4beta/mu-opioid, duplicates, 10 µM, confirmation (AID 2426;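 active = fluorescence ratio normalized to control raised more than 50% in primary screen plus both repeat runs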;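 as to activation: percent rise of integrated ratio over buffer wells lacking compound which define 0%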). The following applies: Fluo4 calcium fluorescence, at 10 µM; active compounds read high.
Test [2] deals with transient receptor potential cation channel C4 beta (TRPC4), mouse. Kind of test: TRPC4 cation channel opening, second retest – cell-based, second round, Fluo4, HEK293 TRPC4beta/mu-opioid, 1 µM, confirmation (AID 2461).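 As to activation: 0% = wells without test compound as baseline of integrated fluorescence ratio.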 The following applies: Fluo4 calcium fluorescence, at 1 µM; active compounds read high.
In test [3] the test system is TRPC4 (transient receptor potential cation channel C4 beta), mouse. Kind of test: potentiation of DAMGO EC20 TRPC4 response – cell-based, second round, Fluo-4, HEK293 TRPC4beta/mu-opioid, 1 µM, confirmation (AID 2554;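 active = primary screen hit whose fluorescence ratio, in both repeats, exceeds the weak agonist control mean by 3 SD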). As to conditions: DAMGO EC20, Fluo-4 calcium flux, at 1 µM; active compounds read high. (In general: Calcium flux is commonly read through the fluorescence of an indicator in the cells.)

The subject of test [4] is TRPC4 beta (transient receptor potential cation channel C4), mouse. Kind of test: potentiation of DAMGO EC20 TRPC4 response – cell-based, Fluo-4, HEK293 TRPC4beta/mu-opioid, confirmation (AID 2555;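 active = primary screen hit whose calcium fluorescence ratio, in both repeats, exceeds the weak agonist control mean by 3 SD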). The following applies: DAMGO EC20, Fluo-4 calcium flux, at 10 µM; active compounds read high.
The target of test [5] is Short transient receptor potential channel 4 (Mus musculus) (UniProt Q9QUQ5). Put plainly: blockers of DAMGO-evoked TRPC4 calcium flux – cell-based, Fluo4, HEK293 TRPC4beta/mu-opioid, confirmation (AID 2636;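 active = calcium signal cut by more than 3 SD below the full-agonist control yet still positive, in both repeats and the earlier primary screen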). As to conditions: at 10 µM; active compounds read high.
Short transient receptor potential channel 4 (Mus musculus), sequence (Q9QUQ5 whole entry, looked up): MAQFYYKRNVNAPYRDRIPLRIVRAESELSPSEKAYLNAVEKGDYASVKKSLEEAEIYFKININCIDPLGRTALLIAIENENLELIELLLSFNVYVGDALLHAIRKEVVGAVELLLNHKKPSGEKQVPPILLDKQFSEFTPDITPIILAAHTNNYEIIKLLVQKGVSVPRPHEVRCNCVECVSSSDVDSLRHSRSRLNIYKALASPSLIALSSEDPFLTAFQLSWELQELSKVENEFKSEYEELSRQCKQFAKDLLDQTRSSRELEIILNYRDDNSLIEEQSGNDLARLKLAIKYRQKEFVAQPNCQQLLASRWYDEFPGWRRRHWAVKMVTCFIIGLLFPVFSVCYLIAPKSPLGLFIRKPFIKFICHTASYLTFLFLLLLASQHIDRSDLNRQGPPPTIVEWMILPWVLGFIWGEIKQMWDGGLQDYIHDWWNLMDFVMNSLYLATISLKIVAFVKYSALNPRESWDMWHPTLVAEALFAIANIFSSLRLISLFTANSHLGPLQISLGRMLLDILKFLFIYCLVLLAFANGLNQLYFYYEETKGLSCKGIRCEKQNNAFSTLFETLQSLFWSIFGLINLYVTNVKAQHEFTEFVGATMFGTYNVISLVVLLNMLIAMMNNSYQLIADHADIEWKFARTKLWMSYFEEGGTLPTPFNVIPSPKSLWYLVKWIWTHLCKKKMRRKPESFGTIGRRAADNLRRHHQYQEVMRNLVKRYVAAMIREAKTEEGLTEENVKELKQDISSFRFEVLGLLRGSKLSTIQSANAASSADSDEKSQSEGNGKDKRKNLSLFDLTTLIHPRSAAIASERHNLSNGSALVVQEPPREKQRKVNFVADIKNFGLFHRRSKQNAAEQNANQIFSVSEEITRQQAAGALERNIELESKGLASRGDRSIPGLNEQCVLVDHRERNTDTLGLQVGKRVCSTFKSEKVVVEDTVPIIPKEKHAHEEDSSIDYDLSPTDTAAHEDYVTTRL
Test [6] shares this target. Put plainly: blockers of DAMGO-evoked TRPC4 calcium flux – cell-based, second round, Fluo4, HEK293 TRPC4beta/mu-opioid, 1 µM, confirmation (AID 2637;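 active = calcium signal ratio cut to more than 3 SD under the fully stimulated control mean yet still positive, in both repeats and the primary screen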). The following applies: at 1 µM; active compounds read high.
The target is the same in test [7]. Put plainly: potentiation of DAMGO-evoked TRPC4 calcium signal – cell-based, HEK293 TRPC4/mu-opioid, Fluo-4 calcium, EC20 DAMGO, dose response (AID 434941;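 active = earlier screen potentiator hit that boosts the TRPC4 ion channel at some dose, with a dose response; inactive = no potentiation, no dose response, or not a prior hit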;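 also: calcium entry triggered by an EC20 dose of DAMGO at the co-expressed mu-opioid receptor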).
Test [8] shares this target. Kind of test: block of DAMGO-driven TRPC4 calcium entry – cell-based, HEK293 TRPC4/mu-opioid, Fluo-4 calcium, dose response (AID 434942;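 active = primary screen inhibitor hit that blocks the TRPC4 channel at some tested dose, yielding a dose curve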).
Test [9] addresses Short transient receptor potential channel 6 (Mus musculus) (UniProt Q61143). Put plainly: TRPC6 blockade by TRPC4 inhibitor hits – cell-based, HEK293, membrane potential dye, duplicate, selectivity assay for TRPC4 inhibitor project, confirmation (AID 434948;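 active = active in primary screen and both duplicates, each dropping signal beyond three positive-control SD with fluorescence still positive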). As to conditions: HEK293 TRPC6, membrane potential dye fluorescence, at 10 µM, stimulated with maximal-effect acetylcholine; active compounds read high.

Test [10] shares this target. Kind of test: TRPC6 opening by TRPC4 activator hits – cell-based, HEK293, membrane potential dye, duplicate, selectivity assay for TRPC4 activator project, confirmation (AID 434950;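 active = membrane potential signal rise above negative control mean plus 3 SD in both duplicates, also active in the earlier TRPC4 screen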;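 as to activation: 0% = buffer only wells and 100% = acetylcholine maximal-effect wells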). As to conditions: HEK293 TRPC6, membrane potential fluorescence, at 10 µM; activation: active compounds read high; outcome: activation.
For test [11] the target is unchanged. Put plainly: positive modulators of mouse TRPC6 channel – HEK293 cells, membrane potential dye, duplicate, selectivity assay for TRPC4 potentiator project, confirmation (AID 434952;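 active = compound raising the membrane signal above positive-control mean plus 3 SD in both repeats, and a primary screen hit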). As to conditions: HEK293 TRPC6, membrane potential dye fluorescence, at 10 µM, maximal acetylcholine added after compound; active compounds read high.
For test [12], the target named is Short transient receptor potential channel 4 (Mus musculus) (UniProt Q9QUQ5). Kind of test: calcium flux activators in TRPC4/5HT1a cells, counter-screen for TRPC4 activator project, cell-based, second counter screen, HEK293 TRPC4/5HT1a, Fluo-4 (AID 434977;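 active = calcium signal rise above buffer-control mean plus 5 SD in both duplicates, and also a hit in the primary screen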;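 as to activation: plate controls were assay buffer for no effect and maximal serotonin response for full effect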). As to conditions: Fluo-4 calcium flux, at 10 µM; active compounds read high.
A short description of test [13]: serotonin-gated TRPC4 signal block – cell-based, second counter screen, HEK293 TRPC4/5HT1a, Fluo-4, counter-screen for TRPC4 inhibitor project, confirmation (AID 434978;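 active = primary screen active whose calcium signal fell more than 3 SD beyond the full-serotonin control mean in both duplicate plates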;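 also: serotonin given first at submaximal then at maximal dose after compound preincubation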). As to conditions: Fluo-4 calcium flux, at 10 µM, serotonin added to trigger calcium flux; active compounds read high. (A counterscreen serves to expose hits that act by an unwanted route or on another target.)

The test system of test [14] is TRPC4 (mouse), co-expressed with 5HT1a in HEK293. Put plainly: enhancement of serotonin-evoked TRPC4 response – cell-based, second counter screen, HEK293 TRPC4/5HT1a, Fluo-4, counter-screen for TRPC4 potentiator project, confirmation (AID 434979;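 active = signal rise over 3 SD above mean of control wells given weak agonist, in both repeats and first screen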). The following applies: Fluo-4 calcium flux, at 10 µM, serotonin added at its EC20 dose; active compounds read high.
Test [15] is described as follows: nonspecific calcium rise without TRPC4 – cell-based, HEK293 mu-opioid receptor line, counter-screen for TRPC4 activator project, confirmation (AID 449723;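 active = hit in primary screen, with calcium signal over 5 SD above buffer well mean in both duplicates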;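 also: counter screen cells carry the mu-opioid receptor alone and lack TRPC4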). The following applies: HEK293 mu-opioid cells, Fluo-4 calcium fluorescence, at 10 µM; active compounds read high.
The nature of test [16]: nonspecific potentiation of DAMGO calcium response – cell-based, HEK293 mu-opioid receptor line, counter-screen for TRPC4 allosteric potentiator project, confirmation (AID 449724;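 active = calcium signal rise more than 3 SD above the low-dose agonist control mean, in both duplicate plates and the primary screen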;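 also: HEK293 cells carrying mu-opioid receptor only with no TRPC4 channel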). As to conditions: HEK293 mu-opioid receptor cells, Fluo-4 calcium flux, at 10 µM, compound added before EC20 DAMGO stimulus; active compounds read high.

Short transient receptor potential channel 6 (Mus musculus), sequence (Q61143 whole entry, looked up): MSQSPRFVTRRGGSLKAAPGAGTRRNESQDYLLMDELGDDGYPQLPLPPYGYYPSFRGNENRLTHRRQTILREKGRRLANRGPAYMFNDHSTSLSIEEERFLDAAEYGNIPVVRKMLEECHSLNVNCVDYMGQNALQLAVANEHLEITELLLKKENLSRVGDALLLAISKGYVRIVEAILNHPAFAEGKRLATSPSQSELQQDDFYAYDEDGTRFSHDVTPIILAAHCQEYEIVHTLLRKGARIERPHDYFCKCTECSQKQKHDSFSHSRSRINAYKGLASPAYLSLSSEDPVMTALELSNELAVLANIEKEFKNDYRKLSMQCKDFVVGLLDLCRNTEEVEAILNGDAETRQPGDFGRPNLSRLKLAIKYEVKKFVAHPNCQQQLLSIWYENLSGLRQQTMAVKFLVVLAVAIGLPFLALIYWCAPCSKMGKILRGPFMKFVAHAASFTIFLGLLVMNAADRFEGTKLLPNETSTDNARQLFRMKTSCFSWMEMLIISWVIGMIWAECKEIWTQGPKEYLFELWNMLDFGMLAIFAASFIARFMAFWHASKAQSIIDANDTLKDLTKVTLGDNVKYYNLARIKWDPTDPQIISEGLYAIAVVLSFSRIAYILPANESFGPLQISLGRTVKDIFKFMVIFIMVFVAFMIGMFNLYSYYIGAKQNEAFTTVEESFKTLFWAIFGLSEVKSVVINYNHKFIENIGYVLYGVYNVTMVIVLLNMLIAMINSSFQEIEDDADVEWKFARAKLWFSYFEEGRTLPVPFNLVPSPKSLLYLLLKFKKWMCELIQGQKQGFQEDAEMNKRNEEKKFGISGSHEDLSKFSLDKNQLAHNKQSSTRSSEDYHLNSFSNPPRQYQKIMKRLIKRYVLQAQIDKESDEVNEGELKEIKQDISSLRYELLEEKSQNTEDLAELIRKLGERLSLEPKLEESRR

As for `Cc1cc2nc3s/c(=C/c4ccc(-c5ccccc5C(=O)O)o4)c(=O)n3c2cc1C`, the activation was 177% (active) in [1], 675% (active) in test [10], 112% (active) in [12] and 136% (active) in test [15]. Besides, the result in [2], in test [3], in [4], in test [5], in [6] and in test [7] was inactive. Also, the outcome in [8], in [9], in [11], in test [13], in test [14] and in test [16] was inactive.

For `CN1CCC(=O)N([C@H](CSc2ccc(Br)cc2)Cc2ccccc2)CC1`, the result in test [1], in test [2], in test [3], in test [4], in test [5] and in [6] was inactive. Moreover, the outcome in test [7], in [8], in test [9], in [11], in test [12] and in test [13] was inactive. Further, the outcome in [14], in [15] and in test [16] was inactive. Besides, the activation in [10] was 33% (active).

Take `CC(=O)NC(CC(=O)NCC(c1ccco1)N(C)C)c1ccccc1` (centres undefined): the values for the activation in [1] and in [2] were 98% (active) and 78% (active), respectively. Also, the result in [3], in [4], in test [5], in [6], in [7] and in test [8] was inactive. The result in test [9], in test [10], in [11], in [12], in test [13] and in test [14] was inactive. The outcome in test [15] and in test [16] was inactive.

For the molecule `COCC1CCN(Cc2cn(-c3ccccc3F)nc2-c2cc(C)sc2C)CC1`, the activation is 95% (active) in test [1] and 69.5% (active) in test [10]. The result in test [2], in test [3], in test [4], in test [5], in test [6] and in [7] was inactive. Also, the result in [8], in test [9], in test [11], in test [12], in test [13] and in test [14] was inactive. The result in test [15] and in [16] was inactive.

Regarding `O=C(COc1cc(Cl)c(Cl)cc1Cl)NCCc1ccccn1`, the results for the activation in test [1], in test [10] and in [12] were 60% (active), 53.5% (active) and 12.5% (active), respectively. Besides, the outcome in test [2], in [3], in test [4], in test [5], in test [6] and in test [7] was inactive. Also, the outcome in test [8], in test [9], in test [11], in test [13], in [14] and in test [15] was inactive. For the same molecule, in test [16], the result was inactive.

Regarding `O=C(NC1CC1)C1=C[C@H](c2csc3ccccc23)C[C@H](OCc2ccc(CO)cc2)O1`, the result in [1], in [2], in test [3], in [4], in [5] and in [6] was inactive. Besides, the result in [7], in [8], in test [9], in test [11], in test [12] and in test [13] was inactive. Also, the outcome in test [14], in test [15] and in test [16] was inactive. Besides, in test [10], the activation is 35.5% (active).

With `CCC(=O)N1CCc2cc(Br)cc(S(=O)(=O)NCCCN(CC)Cc3ccccc3)c21`, the activation in test [1] was 126% (active); in test [2], 153% (active); in test [12], 55.5% (active). The outcome in [3], in test [4], in [5], in test [6], in [7] and in test [8] was inactive. For the same molecule, the molecule was classed as inactive in test [9], in test [10], in [11], in test [13], in test [14] and in test [15]. The outcome in test [16] was inactive.

Consider `COc1ccccc1N1CCN(C(c2cccs2)C(C)NC(=O)c2ccco2)CC1` (centres undefined), for which the activation in test [1] was 73% (active); in test [10], 32% (active). The outcome in test [2], in test [3], in [4], in [5], in [6] and in [7] was inactive. In addition, the outcome in test [8], in test [9], in [11], in test [12], in test [13] and in test [14] was inactive. Moreover, the outcome in [15] and in [16] was inactive.

`COC(=O)c1ccc(C(=S)NCC2(N(C)C)CCCCC2)cc1`: the activation in test [1] was 181% (active); in test [10], 41% (active); in [12], 22.2% (active); in test [15], 14.7% (active). The result in test [2], in test [3], in test [4], in test [5], in [6] and in [7] was inactive. The outcome in [8], in test [9], in test [11], in test [13], in [14] and in test [16] was inactive.
